# Screening data: PubChem BioAssay, several laboratories
# A selection: hits, their analogues and other compounds. The true share with any hit is near 3.7%.
# TIM10 inh: TIM10 yeast growth inhibition; S. cerevisiae TIM10 strain growth, BacTiter-Glo luminescence, 24 h; inhibition, % at 10 µM; 330,000 compounds, 1.4% hits; AID 463195;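 active = inhibition of 40% or more at the single tested concentration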;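 also: wild-type TIM10 isogenic control strain grown at permissive 25 °C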
# tim23-1 inh: growth inhibitors of tim23-1 mutant yeast; 330,000 compounds, 1.3% hits; inhibition, % at 20 µM; S. cerevisiae tim23-1 growth, BacTiter-Glo luminescence, 24 h;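 active = growth inhibition of the mutant yeast at or above 50%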;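 also: temperature-sensitive mutant grown at 25 °C; plate controls were DMSO-treated mutant yeast for no effect and medium wells lacking yeast for full effect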
# tim10-1 inh: inhibits growth of tim10-1 mutant yeast; S. cerevisiae tim10-1 ts strain growth, BacTiter-Glo, 24 h; inhibition, % at 20 µM; 330,000 compounds, 2.2% hits; AID 463190;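 active = inhibition of at least 40%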;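 also: mutant grown at 25 °C; 0% = DMSO wells with yeast and 100% = wells holding no yeast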
# PfHsp90 set2: reduces growth (ATP signal) of yeast expressing P. falciparum Hsp90. S. cerevisiae expressing PfHsp90, BacTiter-Glo ATP, 48 h; yeast lacking PDR1 and PDR3 efflux regulators. inhibition, % at 9.4 µM. 310,000 compounds, 0.32% hits. AID 504621;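 active = every replicate shows inhibition above about 80%, whatever the replicate mean, limit read from the data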;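 also: 0% = DMSO neutral controls and 100% = 20 µM radicicol positive controls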
# V-ATPase pHluor: yeast V-ATPase proton transport regulation by pHLuorin; S. cerevisiae, pHLuorin cytosolic pH fluorescence; response, % at 10 µM; 350,000 compounds, 0.37% hits; AID 504577; in the data active = response mostly above about 7.3%, no sharp cut-off; inactive = mostly below about 5.4%; also: actives read high
# Numbers without * were called inactive; x = not tested or not shown.
SMILES,TIM10 inh,tim23-1 inh,tim10-1 inh,PfHsp90 set2,V-ATPase pHluor
CCN1C/C(=C/c2cccc([N+](=O)[O-])c2)C(=O)/C(=C/c2cccc([N+](=O)[O-])c2)C1,x,x,x,102*,3
Cc1ccc(N2C(=O)C3C4C=CC(CNC(=S)Nc5ccc(Cl)cc5)(O4)C3C2=O)cc1 (stereo unspecified),31,15,35,105*,-5
COc1cc(/C=C2\CCc3ccccc3C2=O)cc(OC)c1OC,39,46,30,-16,3
Cc1ccc(CNC(=O)CCC2CCCN(C(=O)c3ccc4c(c3)OCO4)C2)o1 (stereo unspecified),-8,4,11,2,-2
COc1ccc(N2CCN(c3c(S(=O)(=O)c4ccccc4)cnc4ccc(OC)cc34)CC2)cc1,-56,-2,-23,104*,-4
CCCC(=O)C1=C(O)C(C(=O)OC)C(C)(C)CC1=Nc1ccc(OC)cc1 (stereo unspecified),26,32,10,10,-2
COC(=O)CSC1=NS(=O)(=O)c2ccccc21,20,3,9,3,11*
Cc1ccc(-c2nc3cccnc3s2)cc1NS(=O)(=O)c1ccc2c(c1)OCCO2,16,35,27,89*,-3
CCOC(=O)C1CCN(C(=O)c2cccc(N3C(=O)NC4CC3(C)Oc3ccc(C)cc34)c2)CC1 (stereo unspecified),5,11,14,-15,6
O=C(Cc1ccccc1)c1ccc(Cl)cc1,-8,-9,5,4,2
Cc1nn2c(N3CCOCC3)c3c(nc2c1-c1ccccc1)CCCC3,22,36,26,-6,-3
COc1ccccc1NC(CC(=O)c1ccccc1)C(=O)OCC(=O)c1ccc(C)cc1 (stereo unspecified),28,26,17,-70,0
COc1ccc(NC(=O)C2CCCN2S(=O)(=O)c2cccc3cccnc23)c(OC)c1 (stereo unspecified),-61,0,-28,102*,-2
CCCc1[nH][nH]c(=O)c1C(c1ccccc1)C(C#N)C#N (stereo unspecified),27,38,20,x,4
COc1ccc(C(=S)N2CCCCC2)cc1Br,1,28,31,27,2
CCCCNc1c(-c2ccc(SC(C)CC)cc2)nc2cnccn12 (stereo unspecified),-21,36,-22,107*,-3
COc1cc(OC)c(NC(=S)Nc2cccc(C(C)=O)c2)cc1Cl,5,20,23,-6,-1
O=C(CSc1nc(-c2ccccc2)ns1)NCC1CCCO1 (stereo unspecified),0,5,4,-3,3
N#CCc1ccc(Oc2ncccn2)cc1,-3,1,12,-14,0
Oc1ccc(C=NN=C2c3ccccc3-c3ccccc32)c(O)c1,x,x,x,137*,2
CCOc1ccc(C(=O)NCC(=O)OCc2cc(C(C)=O)ccc2OC)cc1,6,14,5,11,3
CCn1c(SCC(=O)N2CCCc3ccccc32)nc2c(c1=O)SC(C)C2 (stereo unspecified),-6,26,27,-14,16*
COc1cc(CN2CCN(C(O)(c3ccccc3)c3ccccc3)CC2)cc(OC)c1OC,6,10,-13,-11,4
NC(=S)Nc1cc2ccccc2c2ccccc12,30,36,34,23,5
O=C(NCc1ccccc1)NC(=O)c1ccc(Cl)cc1,-11,12,1,8,1
SMILES,TIM10 inh,tim23-1 inh,tim10-1 inh,PfHsp90 set2,V-ATPase pHluor
N#C/C(=C/c1ccc(N2CCCCC2)o1)C(=O)Nc1ccc2ccccc2c1,x,x,x,-13,41*
O=S(=O)(c1ccccc1)N1CCN=C1SCc1ccc(Cl)c(Cl)c1,9,4,23,1,37*
CC1Sc2ccc(S(=O)(=O)CCC(=O)NC3CCCCC3C)cc2NC1=O (stereo unspecified),3,-3,-8,-36,-1
O=C(NC(c1ccc(Cl)cc1)c1cc(Cl)c2cccnc2c1O)c1cccnc1 (stereo unspecified),x,x,x,102*,0
CCC(=O)N1CCC2(CC1)Oc1ccc(F)cc1C(=O)C21CC(c2ccc(Cl)cc2)=NO1 (stereo unspecified),12,26,14,-18,1
CC(=NNC(=S)N1CCC1)c1ccccn1,x,x,x,107*,-2
COc1cc(C=O)ccc1OCc1ccncc1,13,0,15,-10,-1
Cc1nn(Cc2ccc(Cl)c(Cl)c2)c(C)c1NC(=O)c1noc2c1CCCCC2,8,15,8,4,3
CCOc1ccc(NC(=S)c2ccc3ccccc3n2)cc1,16,6,23,0,0
Cc1ccc(-c2nnn(CC(=O)Nc3ccc4nn(-c5ccccc5)nc4c3)n2)o1,9,3,13,-1,16*
CCCCOc1ccc(C(=O)NNC(=S)NC(=O)CC)cc1,x,x,x,106*,0
Oc1ccc(N=Nc2nc(-c3ccccc3)c(-c3ccccc3)[nH]2)cc1,22,32,10,100*,0
Cc1ccnc(NC(=O)c2ccc(S(=O)(=O)N3CCCCCC3)cc2)c1,5,39,29,40,-1
O=C1C=CC(=O)N1c1ccc(O)cc1,-25,8,11,109*,3
CC1(C)N=C(c2cccc(F)c2)C(=O)N1,1,4,-5,0,20*
CC(C)C(=O)NC(c1ccc(Cl)cc1Cl)c1ccc2cccnc2c1O (stereo unspecified),-3,45,-36,113*,-2
CC(Oc1ccc(Cl)cc1)C(=O)NNC(=S)NC(=O)c1ccco1 (stereo unspecified),-11,16,-4,103*,2
O=C1C=CC(=O)N1c1ccc(OC(F)F)cc1,x,x,x,127*,0
CCC1(C(=O)OC)NC(c2ccco2)C2C(=O)N(c3ccccc3)C(=O)C21 (stereo unspecified),-2,6,9,x,15*
CC(=O)Oc1ccccc1C(=O)C=Cc1cccc([N+](=O)[O-])c1,x,x,x,106*,-1
Cc1ccc(OCC(=O)Nc2sc3c(c2C#N)CC(C)(C)NC3(C)C)cc1,-12,6,0,27,13*
COc1ccc(CCNC(=O)COC(=O)CSc2ccc([N+](=O)[O-])cc2)cc1OC,8,1,7,2,3
Cc1ccc2c(CN3CCCCC3)cc(=O)oc2c1,3,4,-3,-20,-1
O=C(O)c1ccc(C(=O)Nc2cccc3ccccc23)c(C(=O)O)c1,9,-3,3,-20,1
CCN(CC)CCCn1c(C)cc2c(c1=O)C(c1cccc(Cl)c1)C(C#N)=C(N)O2 (stereo unspecified),x,x,x,3,36*
SMILES,TIM10 inh,tim23-1 inh,tim10-1 inh,PfHsp90 set2,V-ATPase pHluor
CNC(CC(=O)c1ccc([N+](=O)[O-])cc1)C(Cl)(Cl)Cl (stereo unspecified),x,x,x,109*,69*
Brc1cccc(C2Nc3cccc4cccc(c34)N2)c1,19,31,24,19,0
Cc1cc2nc(-c3cc(N4CCOCC4)ccc3[N+](=O)[O-])ccn2n1,-8,5,1,x,-1
Cc1ccc(N/N=C(\C#N)C(N)=S)c(C)c1,x,x,x,101*,2
Cc1ccc(CCNS(=O)(=O)c2ccc3c(c2)C(C)(C)C(=O)N3C)cc1,2,8,14,-5,25*
C/C(=N\NC(=S)NCCc1ccccc1)c1cccc(Br)c1,37,10,17,-25,-1
COc1ccccc1-c1sc2ccccc2c1-c1ccc2c(c1)OCCO2,13,21,16,5,9
O=C(Nc1ccc(N2CCOCC2)c(Cl)c1)c1ccc(-n2cnnc2)cc1Cl,-3,2,-6,-3,0
